Drawing on PubChem BioAssay (NCI), this text covers growth for seven molecules.

Structures are written as SMILES. The panel holds about 83,000 compounds, 20% with a hit somewhere; the sample as a whole holds those more often.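 Single-dose data. Exposure time 48 hours. Values below 10 considered active.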 A number with no mark means an inactive call.

This experiment concerns NCI/ADR-RES ovarian. In words: NCI-60 one-dose screen, 48 h (100 = growth as untreated, 0 = no growth, -100 = all killed). The settings on record: 10 µM unless noted.
For `COc1ccccc1-n1c(SCc2cc(OC)c(OC)c(OC)c2)nc2ccc(Cl)cc2c1=O`, the growth is 20.2%.
For `C[C@@H](Oc1cc(-c2cnn(C3CC4(CCCNC4)C3)c2)cnc1N)c1c(Cl)ccc(F)c1Cl` (some centres not stated) the value was 46.1%; for `Cn1c2ccc(Cl)cc2c2nn(C(=O)c3ccccc3)c(=O)nc21`, 106%.
With `CC(C)(C)[Si](C)(C)OC1[C@@H](COC(=O)NC(=O)CCl)O[C@@H](n2cnc3c(N)ncnc32)[C@H]1O[Si](C)(C)C(C)(C)C` (some centres not stated), the growth is 46.6%.
For `CC1=CN2C(=NC3=C(CCCC/C3=C\c3ccccc3)C2c2ccccc2)S1` (configuration not stated), the growth is 100%.
With `Nc1c(Br)cc(Br)cc1-c1n[nH]c(=O)[nH]c1=O`, the growth is 103%.
Take `c1ccc(-c2nc(N3CCOCC3)c3c4c(sc3n2)CCCCCC4)nc1`: the growth was 25.9%.
